Records with an inconclusive call do not appear. Activity calls are given as the source filed them. The calls were made as follows, unless noted: active = hit-call score of the fitted dose curve at least 0.9, where 1 is the maximum; inactive = score below 0.9.
Assays:
[1] = target: Paired box protein Pax-6 (Homo sapiens) (UniProt P26367); assay: ATG_Pax6_CIS: Attagene CIS-FACTORIAL HepG2 Assay for human Paired Box 6 (PAX6) (AID 2282956); conditions: HepG2 CIS-FACTORIAL PAX6 reporter transcription, RNA readout; actives raise or lower the signal
Chain of Paired box protein Pax-6 (Homo sapiens) (P26367 whole entry, looked up): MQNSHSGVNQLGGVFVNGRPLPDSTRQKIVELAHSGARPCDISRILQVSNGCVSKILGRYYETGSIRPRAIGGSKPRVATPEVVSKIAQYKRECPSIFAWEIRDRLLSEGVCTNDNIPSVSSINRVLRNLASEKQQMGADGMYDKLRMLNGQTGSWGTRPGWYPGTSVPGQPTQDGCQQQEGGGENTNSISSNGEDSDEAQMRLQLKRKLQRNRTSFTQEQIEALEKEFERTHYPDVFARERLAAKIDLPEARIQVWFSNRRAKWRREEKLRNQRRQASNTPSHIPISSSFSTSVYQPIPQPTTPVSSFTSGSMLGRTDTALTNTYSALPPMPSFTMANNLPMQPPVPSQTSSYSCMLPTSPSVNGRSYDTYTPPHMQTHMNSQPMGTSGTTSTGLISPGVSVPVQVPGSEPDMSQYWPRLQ
In short: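 Multiplexed cis-reporter HepG2 system; 24 h treatment; reporter mRNA read by RT-PCR/CE fluorescence; bidirectional fit vs DMSO.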

[2] = ATG_PXRE_CIS: Attagene CIS-FACTORIAL HepG2 Assay for human Pregnane X Receptor Element (PXRE) (AID 2282957); conditions: HepG2 Attagene CIS-FACTORIAL PXRE reporter, mRNA; actives raise or lower the signal
In short: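 Cis-element reporter mRNA in human hepatoma HepG2 cells is measured 24 h post-dosing by RT-PCR, primer-extension labeling and capillary electrophoresis; gain or loss of signal is fitted relative to DMSO.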

[3] = ATG_PPRE_CIS: Attagene CIS-FACTORIAL HepG2 Assay for human Peroxisome Proliferator-activated Response Element (PPRE) (AID 2282958); conditions: HepG2 PPRE cis-element reporter, Attagene transcription factor profiling; actives raise or lower the signal
In short: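 Read-out: fluorescent reporter mRNA fragments resolved by capillary electrophoresis after RT-PCR. HepG2 cells carried transiently transfected PPRE-driven cis reporter constructs and were dosed for 24 h; gain or loss of signal fitted relative to DMSO.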

[4] = ATG_RORE_CIS: Attagene CIS-FACTORIAL HepG2 Assay for human RAR-related Orphan Receptor Element (RORE) (AID 2282959); conditions: HepG2 Attagene cis-factorial RORE reporter, mRNA; actives raise or lower the signal
In short: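 Readout: fluorescent reporter mRNA by RT-PCR plus capillary electrophoresis, 24 h after dosing transfected HepG2 cells. Endogenous transcription factor activity on a cis promoter element is measured. Gain or loss of signal fitted against DMSO.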

[5] = ATG_Sox_CIS: Attagene CIS-FACTORIAL HepG2 Assay for human SRY-box transcription factor (SOX) (AID 2282960); conditions: HepG2 Attagene cis-factorial SOX reporter, mRNA; actives raise or lower the signal
In short: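 Read-out: fluorescent RT-PCR products of SOX1-linked reporter transcripts resolved by capillary electrophoresis, fitted bidirectionally against DMSO. Transiently transfected HepG2 cells, 24 h after chemical exposure, endogenous transcription factor activity.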

[6] = target: Transcription factor Sp1 (Homo sapiens) (UniProt P08047); assay: ATG_Sp1_CIS: Attagene CIS-FACTORIAL HepG2 Assay for human Specificity Protein 1 (Sp1) (AID 2282961); conditions: HepG2 Sp1 cis-reporter transcription, actives raise or lower the signal
Chain of Transcription factor Sp1 (Homo sapiens) (P08047 whole entry, looked up): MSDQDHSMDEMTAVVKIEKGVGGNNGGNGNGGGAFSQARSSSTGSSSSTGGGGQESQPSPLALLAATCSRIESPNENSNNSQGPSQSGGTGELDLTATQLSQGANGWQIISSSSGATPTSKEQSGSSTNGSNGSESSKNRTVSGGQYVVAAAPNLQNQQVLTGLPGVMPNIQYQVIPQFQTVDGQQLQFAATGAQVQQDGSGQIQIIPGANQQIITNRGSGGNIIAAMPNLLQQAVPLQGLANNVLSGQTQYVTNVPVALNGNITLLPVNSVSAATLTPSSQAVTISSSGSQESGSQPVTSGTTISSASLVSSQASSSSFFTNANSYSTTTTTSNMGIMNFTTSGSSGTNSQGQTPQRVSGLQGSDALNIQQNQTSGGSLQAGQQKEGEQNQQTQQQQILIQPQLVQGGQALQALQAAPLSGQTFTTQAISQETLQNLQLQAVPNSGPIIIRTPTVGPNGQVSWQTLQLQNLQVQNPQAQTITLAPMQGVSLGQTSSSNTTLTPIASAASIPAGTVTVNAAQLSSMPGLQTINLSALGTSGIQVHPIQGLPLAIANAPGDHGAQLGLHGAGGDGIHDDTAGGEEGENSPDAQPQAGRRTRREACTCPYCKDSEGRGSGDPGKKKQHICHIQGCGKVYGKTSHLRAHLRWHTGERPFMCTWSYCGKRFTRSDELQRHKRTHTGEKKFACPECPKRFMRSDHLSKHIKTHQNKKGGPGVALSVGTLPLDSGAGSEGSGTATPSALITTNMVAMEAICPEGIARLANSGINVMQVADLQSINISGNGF
In short: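 Read-out: fluorescence of 6-FAM-labeled, HpaI-digested RT-PCR products separated by capillary electrophoresis. HepG2 cells carried transfected cis-element reporter units and were exposed to chemicals for 24 h; gain or loss of signal fitted relative to DMSO.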

[7] = ATG_SREBP_CIS: Attagene CIS-FACTORIAL HepG2 Assay for human Sterol Regulatory Element Binding (SREBP) (AID 2282962); conditions: HepG2 Attagene cis-factorial SREBP reporter, mRNA; actives raise or lower the signal
In short: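 mRNA induction of transfected cis-promoter reporters in HepG2 cells, 24 h post-dose. Detection: RT-PCR with 6-FAM-labelled products, HpaI digest, capillary electrophoresis. DMSO served as negative control and baseline.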

[8] = target: Signal transducer and activator of transcription 3 (Homo sapiens) (UniProt P40763); assay: ATG_STAT3_CIS: Attagene CIS-FACTORIAL HepG2 Assay for human Signal Transducer and Activator of Transcription 3 (STAT3) (AID 2282963); conditions: HepG2, Attagene cis-factorial STAT3 reporter transcription; actives raise or lower the signal
Chain of Signal transducer and activator of transcription 3 (Homo sapiens) (P40763 whole entry, looked up): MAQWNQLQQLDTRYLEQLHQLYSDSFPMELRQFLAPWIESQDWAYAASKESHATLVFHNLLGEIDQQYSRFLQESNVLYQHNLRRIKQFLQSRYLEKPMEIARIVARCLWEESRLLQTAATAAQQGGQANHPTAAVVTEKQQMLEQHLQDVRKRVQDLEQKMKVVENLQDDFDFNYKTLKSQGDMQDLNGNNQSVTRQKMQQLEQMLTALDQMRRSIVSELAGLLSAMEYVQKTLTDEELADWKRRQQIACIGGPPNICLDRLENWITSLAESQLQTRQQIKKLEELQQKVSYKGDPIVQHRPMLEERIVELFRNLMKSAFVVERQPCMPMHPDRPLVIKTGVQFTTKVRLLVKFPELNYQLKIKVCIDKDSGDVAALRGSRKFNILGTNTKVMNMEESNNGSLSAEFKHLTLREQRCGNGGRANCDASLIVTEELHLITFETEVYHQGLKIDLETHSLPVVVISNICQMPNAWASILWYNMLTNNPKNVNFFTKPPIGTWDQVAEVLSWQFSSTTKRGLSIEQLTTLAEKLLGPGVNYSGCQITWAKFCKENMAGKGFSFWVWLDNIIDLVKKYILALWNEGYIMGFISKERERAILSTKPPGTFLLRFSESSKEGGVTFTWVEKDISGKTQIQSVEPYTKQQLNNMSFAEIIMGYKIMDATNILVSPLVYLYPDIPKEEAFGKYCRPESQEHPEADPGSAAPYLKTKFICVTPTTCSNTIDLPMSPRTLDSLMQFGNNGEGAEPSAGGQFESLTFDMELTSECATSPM
In short: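 After a 24 h compound incubation, total RNA from MRTU-transfected HepG2 cells was converted to cDNA and reporter sequences PCR-amplified, labelled and profiled by capillary electrophoresis. Gain and loss of signal were referenced to DMSO.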

[9] = ATG_TA_CIS: Attagene CIS-FACTORIAL HepG2 Assay for human TA Basal Promoter (AID 2282964); conditions: HepG2 Attagene CIS-factorial TA basal promoter reporter; actives raise or lower the signal
In short: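 Transient MRTU transfection of HepG2 preceded 24 h compound exposure. Reporter mRNA levels were then read by RT-PCR with capillary electrophoresis, and this background-control endpoint was fitted bidirectionally to DMSO.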

[10] = ATG_TCF_b_cat_CIS: Attagene CIS-FACTORIAL HepG2 Assay for human T-Cell-Factor with beta-catenin (TCF/b-cat) (AID 2282965); conditions: HepG2 TCF/beta-catenin cis-reporter transcription, actives raise or lower the signal
In short: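 Endogenous transcription factor activity is captured through cis-promoter reporter constructs transiently introduced into human HepG2 liver cells. Induced reporter mRNA is measured after 24 h and fitted bidirectionally relative to DMSO.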

[11] = ATG_TAL_CIS: Attagene CIS-FACTORIAL HepG2 Assay for human TAL Basal Promoter (AID 2282966); conditions: HepG2 Attagene cis-factorial TAL promoter reporter; actives raise or lower the signal;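 also: background control endpoint measuring basal TAL promoter reporter mRNA not a specific factor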
In short: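 In this cell-based multiplex, HepG2 liver cells bearing cis-promoter reporter constructs are dosed for 24 hours. Total RNA is reverse-transcribed and amplified, labelled fragments are sized by capillary electrophoresis, and signal changes are fitted bidirectionally versus DMSO.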

[12] = ATG_TGFb_CIS: Attagene CIS-FACTORIAL HepG2 Assay for human Transforming Growth Factor (TGF) (AID 2282967); conditions: HepG2 Attagene CIS TGFb reporter, mRNA transcription; actives raise or lower the signal
In short: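 After a 24-hour incubation with compound, transfected HepG2 cells were lysed for RNA; reporter cDNA was amplified, fluorescently end-labeled and separated by CE. DMSO served as baseline for bidirectional fits.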

[13] = ATG_VDRE_CIS: Attagene CIS-FACTORIAL HepG2 Assay for human Vitamin D Receptor Element (VDRE) (AID 2282968); conditions: HepG2 VDRE cis-reporter transcription, actives raise or lower the signal
In short: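 In transiently transfected HepG2 liver cells, gain or loss of reporter mRNA after 24 h exposure is scored relative to DMSO, using fluorescence detection by capillary electrophoresis of RT-PCR products.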

[14] = target: Nuclear receptor subfamily 1 group I member 3 (Homo sapiens) (UniProt Q14994); assay: ATG_CAR_TRANS: Attagene TRANS-FACTORIAL HepG2 Assay for human Constitutive Androstane Receptor (CAR) (AID 2282969; active = hit-call score of the fitted dose curve at least 0.9, where 1 is the maximum;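 also: activators raise reporter mRNA above DMSO so AC50 marks induction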); conditions: HepG2 Attagene TRANS-FACTORIAL CAR reporter
Chain of Nuclear receptor subfamily 1 group I member 3 (Homo sapiens) (Q14994 whole entry, looked up, the tested form may be a part): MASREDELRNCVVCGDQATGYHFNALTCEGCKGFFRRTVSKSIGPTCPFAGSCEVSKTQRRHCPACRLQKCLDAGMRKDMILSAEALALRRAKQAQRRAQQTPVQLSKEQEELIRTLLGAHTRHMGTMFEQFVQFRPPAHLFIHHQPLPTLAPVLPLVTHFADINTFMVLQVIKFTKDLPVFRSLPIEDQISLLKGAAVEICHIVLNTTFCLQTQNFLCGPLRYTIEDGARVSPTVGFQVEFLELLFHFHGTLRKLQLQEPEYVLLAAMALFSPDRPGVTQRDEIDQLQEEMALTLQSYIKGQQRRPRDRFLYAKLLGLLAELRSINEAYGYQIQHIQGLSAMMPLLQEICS
In short: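 Readout is reporter mRNA induction, quantified by fluorescent primer extension and capillary electrophoresis after RT-PCR. Cells were HepG2 transiently carrying chimeric NR-Gal4 constructs with GAL4-UAS reporters, treated for 24 h; activity scored upward from DMSO.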

[15] = target: Estrogen receptor (Homo sapiens) (UniProt P03372); assay: ATG_ERa_TRANS: Attagene TRANS-FACTORIAL HepG2 Assay for human Estrogen Receptor alpha (ERa) (AID 2282970; active = hit-call score of the fitted dose curve at least 0.9, where 1 is the maximum); conditions: HepG2 Attagene TRANS ERa GAL4 reporter, mRNA
Chain of Estrogen receptor (Homo sapiens) (P03372 whole entry, looked up, the tested form may be a part): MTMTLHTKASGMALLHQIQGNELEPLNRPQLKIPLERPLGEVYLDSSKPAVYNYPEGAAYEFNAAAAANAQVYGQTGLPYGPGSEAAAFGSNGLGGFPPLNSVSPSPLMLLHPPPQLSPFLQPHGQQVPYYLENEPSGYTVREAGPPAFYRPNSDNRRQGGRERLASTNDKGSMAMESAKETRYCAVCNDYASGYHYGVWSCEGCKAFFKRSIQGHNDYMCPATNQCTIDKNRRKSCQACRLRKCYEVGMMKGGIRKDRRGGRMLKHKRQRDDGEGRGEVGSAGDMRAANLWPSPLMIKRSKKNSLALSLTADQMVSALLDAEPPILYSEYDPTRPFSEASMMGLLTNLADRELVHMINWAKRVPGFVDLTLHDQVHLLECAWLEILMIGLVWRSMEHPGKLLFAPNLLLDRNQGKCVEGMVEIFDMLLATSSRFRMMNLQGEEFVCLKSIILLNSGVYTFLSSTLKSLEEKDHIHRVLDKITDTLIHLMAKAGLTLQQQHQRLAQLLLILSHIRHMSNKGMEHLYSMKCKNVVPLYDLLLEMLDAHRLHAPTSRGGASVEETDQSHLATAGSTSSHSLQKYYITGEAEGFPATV
In short: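 After 24 h of compound treatment, RNA from HepG2 cells bearing transfected GAL4-UAS reporter constructs is converted to cDNA, amplified and fluorescently labelled. Capillary electrophoresis resolves the ERa-linked reporter; DMSO serves as negative control.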

[16] = target: Steroid hormone receptor ERR1 (Homo sapiens) (UniProt P11474); assay: ATG_ERRa_TRANS: Attagene TRANS-FACTORIAL HepG2 Assay for human Estrogen-Related Receptor alpha (ERRa) (AID 2282971; active = hit-call score of the fitted dose curve at least 0.9, where 1 is the maximum); conditions: HepG2 Attagene TRANS reporter, ERRa transactivation
Chain of Steroid hormone receptor ERR1 (Homo sapiens) (P11474 whole entry, looked up, the tested form may be a part): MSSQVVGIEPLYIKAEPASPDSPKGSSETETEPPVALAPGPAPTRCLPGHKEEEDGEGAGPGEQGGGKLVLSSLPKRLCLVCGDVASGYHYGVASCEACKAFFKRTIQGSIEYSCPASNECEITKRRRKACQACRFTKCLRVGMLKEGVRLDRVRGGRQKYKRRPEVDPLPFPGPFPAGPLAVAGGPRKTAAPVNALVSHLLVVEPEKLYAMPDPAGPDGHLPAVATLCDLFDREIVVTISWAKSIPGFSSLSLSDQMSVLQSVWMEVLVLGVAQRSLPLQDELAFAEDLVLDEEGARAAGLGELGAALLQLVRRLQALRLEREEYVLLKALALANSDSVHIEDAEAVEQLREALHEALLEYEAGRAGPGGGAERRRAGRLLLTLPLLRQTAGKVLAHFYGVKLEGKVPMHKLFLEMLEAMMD
In short: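 Transfected HepG2, 24 h dosing, ERRa-Gal4 chimera driving GAL4-UAS reporter. Readout: reporter mRNA via RT-PCR plus capillary electrophoresis (fluorescence). Positive direction vs DMSO control.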

[17] = target: X-box-binding protein 1 (Homo sapiens) (UniProt P17861); assay: ATG_Xbp1_CIS: Attagene CIS-FACTORIAL HepG2 Assay for human X-box Binding Protein 1 (XBP1) (AID 2282972); conditions: HepG2 XBP1 cis-element reporter, Attagene multiplex; actives raise or lower the signal
Chain of X-box-binding protein 1 (Homo sapiens) (P17861 whole entry, looked up, the tested form may be a part): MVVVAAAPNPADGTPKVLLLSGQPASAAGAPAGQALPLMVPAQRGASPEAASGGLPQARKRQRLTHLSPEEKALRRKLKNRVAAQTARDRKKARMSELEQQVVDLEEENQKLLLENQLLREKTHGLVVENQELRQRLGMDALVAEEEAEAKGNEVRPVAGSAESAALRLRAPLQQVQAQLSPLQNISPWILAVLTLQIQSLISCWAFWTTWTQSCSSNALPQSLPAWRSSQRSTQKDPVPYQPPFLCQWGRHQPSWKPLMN
In short: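 Fluorescence-labelled cDNA fragments from reporter transcripts, separated by capillary electrophoresis, give the signal. Source: HepG2 cells transfected with promoter-driven reporter units, harvested 24 h post-dose. DMSO served as reference for bidirectional curve fitting.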

[18] = ATG_M_19_TRANS: Attagene TRANS-FACTORIAL HepG2 Assay for M19 Transcription Factor (Internal Marker) (AID 2282974; active = hit-call score of the fitted dose curve at least 0.9, where 1 is the maximum); conditions: HepG2 Attagene TRANS-FACTORIAL M19 internal marker reporter
In short: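 24 h chemical exposure of transiently transfected HepG2 (MRTU library). RNA → oligo(dT) RT → PCR → 6-FAM labelling → HpaI cut → CE fluorescence. Positive-direction fit vs DMSO baseline; background internal-marker readout.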

[19] = ATG_GAL4_TRANS: Attagene TRANS-FACTORIAL HepG2 Assay for GAL4 (Internal Marker) (AID 2282976; active = hit-call score of the fitted dose curve at least 0.9, where 1 is the maximum); conditions: HepG2 Attagene TRANS GAL4 internal marker reporter
In short: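 RT-PCR/capillary electrophoresis readout of reporter mRNA. HepG2, transient MRTU transfection (GAL4-UAS reporters), 24 h compound exposure. Background-control endpoint, positive direction vs DMSO baseline.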

[20] = target: Estrogen-related receptor gamma (Homo sapiens) (UniProt P62508); assay: ATG_ERRg_TRANS: Attagene TRANS-FACTORIAL HepG2 Assay for human Estrogen-Related Receptor gamma (ERRg) (AID 2282977; active = hit-call score of the fitted dose curve at least 0.9, where 1 is the maximum;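 also: hits increase reporter signal over DMSO so potencies reflect activators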); conditions: HepG2 Attagene TRANS reporter, ERRg transactivation
Chain of Estrogen-related receptor gamma (Homo sapiens) (P62508 whole entry, looked up, the tested form may be a part): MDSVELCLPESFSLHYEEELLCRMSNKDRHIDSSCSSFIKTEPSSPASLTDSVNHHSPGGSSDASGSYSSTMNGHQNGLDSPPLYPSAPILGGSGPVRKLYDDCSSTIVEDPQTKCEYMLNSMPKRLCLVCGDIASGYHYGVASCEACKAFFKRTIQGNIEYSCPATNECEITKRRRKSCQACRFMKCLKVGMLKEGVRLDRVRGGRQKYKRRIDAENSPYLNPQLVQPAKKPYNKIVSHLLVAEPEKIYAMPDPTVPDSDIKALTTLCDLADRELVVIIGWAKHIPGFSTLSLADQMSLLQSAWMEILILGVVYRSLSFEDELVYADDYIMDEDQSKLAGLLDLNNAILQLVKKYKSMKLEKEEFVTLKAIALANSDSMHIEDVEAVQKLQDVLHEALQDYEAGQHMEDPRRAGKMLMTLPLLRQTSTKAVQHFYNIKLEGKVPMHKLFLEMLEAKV
In short: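 HepG2 cells transiently transfected with multiplexed GAL4-UAS reporter units and chimeric NR-Gal4 constructs were exposed to test chemicals for 24 h. Reporter mRNA was measured by RT-PCR, 6-FAM primer extension, HpaI digestion and capillary electrophoresis; gain-of-signal versus DMSO.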

Measured: AC50

CC(C)(C)c1ccc(N)cc1
active: [2] 24.2 µM
inactive: all other assays above

Cc1cc(C)c(C)c(O)c1
active: [2] 42.3 µM
not listed: [19] | [20]
inactive: all other assays above

C=CCCCCCCCCC(=O)OCCCC
active: [2] 42.1 µM
not listed: [16] | [19] | [20]
inactive: all other assays above

CCCCCCCC/C=C\CCCCCCCC(=O)OCCO
active: [2] 12.8 µM
not listed: [14] | [16] | [19] | [20]
inactive: all other assays above

C=CC(C)(CCC=C(C)C)OC(=O)CC(C)C (configuration not stated)
active: [2] 6.26 µM | [7] 118 µM
not listed: [16] | [19] | [20]
inactive: all other assays above

CCCCC(CC)COC(=O)c1ccccc1 (configuration not stated)
active: [2] 27.6 µM | [15] 34.6 µM
not listed: [16] | [19] | [20]
inactive: all other assays above

O=C(O)c1ccccc1Nc1cccc(C(F)(F)F)c1
active: [2] 5.5 µM | [3] 33 µM | [4] 100 µM | [7] 26.5 µM | [9] 100 µM | [13] 44.5 µM | [17] 76.5 µM
not listed: [14] | [16] | [18] | [19] | [20]
inactive: all other assays above

CN(C)CCCN(C)C
not listed: [14] | [16] | [20]
inactive: all other assays above

— PubChem BioAssay (EPA / NIEHS)
